These results are taken from the supplement of paper PMC5919970.

Structures can show the parent of a compound that is named as a salt. The full ranking holds about 2,000 compounds; the median of “fractional viability relative to vehicle” is about 0.92, and the lowest 2% start at about 0.11. Many of the other results were omitted from the sample, so the lowest values are more common in it than they were.

In the test the test system is TYKNU. The experiment in a line: fractional viability relative to vehicle; TYKNU is a high-grade serous ovarian cancer line; higher = less growth inhibition. The note with it: 72 h, genotype: OPA1 knockout (sgOPA1 #2). The procedure, abridged:
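Drug treatment lasted 72 h, with cells grown at 37 °C in 5% CO2 in RPMI 1640 supplemented with 10% FBS. Beforehand, TYKNU control cells or their lentiCRISPRv2 knockout derivatives had been seeded at 500 cells per well into drug-stamped 384-well plates carrying a ~2100-compound library at 2 or 10 μM, in duplicate. Viability came from Cell Titer Glo luminescence, with averaged duplicate treatment wells normalised to duplicate control wells in the same plate position.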

For the compound `O=C(O)c1ccccc1` [Benzoic Acid], the fractional viability is, setting by setting: (2uM) 0.885; (10uM) 0.957.
The matching figures for `Clc1ccc(C(Cn2ccnc2)OCc2ccc(Sc3ccccc3)cc2)c(Cl)c1` (configuration not stated) [Fenticonazole Nitrate]: 0.933 and 0.911.
The matching figures for `O=C(O)CCNC(=O)c1ccccc1` [Betamipron]: 1.14 and 0.982.
The matching figures for `CC(C)[C@H](N)C(=O)OCC(CO)OCn1cnc2c(=O)[nH]c(N)nc21` (some centres not stated) [Valganciclovir HCl]: 0.846 and 0.832.
Consider `Cn1ncnc1[C@H]1c2n[nH]c(=O)c3cc(F)cc(c23)N[C@@H]1c1ccc(F)cc1`, for which the fractional viability worked out at 0.905 (2uM) and 0.986 (10uM).
The matching figures for `CN1CCN(c2ccc3nc(-c4c(N)c5c(F)cccc5[nH]c4=O)[nH]c3c2)CC1` [Dovitinib (TKI258) Lactate]: 0.815 and 0.0801.
The matching figures for `CN1CCN(c2ccc3nc(-c4c(N)c5c(F)cccc5[nH]c4=O)[nH]c3c2)CC1` [Dovitinib (TKI-258, CHIR-258)]: 0.815 and 0.25.
For the compound `O=C1NC(=O)/C(=C/c2ccc(-c3ccc(F)cc3O)o2)S1`, the fractional viability came out at 0.814 (2uM) and 0.742 (10uM).
For `CC(=O)[C@]1(O)Cc2c(O)c3c(c(O)c2[C@@H](O[C@H]2C[C@H](N)[C@H](O)[C@H](C)O2)C1)C(=O)c1ccccc1C3=O` [Idarubicin HCl] the same measures were 0.56 and 0.0586.
For `COc1cc(O)c(CC=C(C)C)c(O)c1C(=O)/C=C/c1ccc(O)cc1` [Xanthohumol] the same measures were 0.841 and 0.772.
For the compound `O=C(O)CCCN1CCC(O[C@@H](c2ccc(Cl)cc2)c2ccccn2)CC1` [Bepotastine Besilate], the fractional viability stood at 1.14 (2uM) and 0.923 (10uM).
In the case of `Cc1c[nH]c(/C=C2\C(=O)Nc3ccccc32)c1CCC(=O)O`, the fractional viability is 0.793 (2uM) and 0.846 (10uM).
The matching figures for `Nc1cccc2c1C(=O)N(C1CCC(=O)NC1=O)C2=O` (configuration not stated) [Pomalidomide]: 1.18 and 1.05.
For `Cc1cc(Nc2ncc(Cl)c(Nc3ccccc3S(=O)(=O)C(C)C)n2)c(OC(C)C)cc1C1CCNCC1` the same measures were 0.376 and 0.0286.
Regarding `CNc1cccc(CCOc2ccc3c(c2)CN(CC(F)(F)F)C(=O)[C@H](CC(=O)O)C3)n1`, the fractional viability is 0.781 (2uM) and 0.671 (10uM).
The matching figures for `CNC(=O)c1ccccc1Oc1nc(Nc2cc(OC)c(OC)c(OC)c2)ncc1Br`: 0.717 and 0.828.
The matching figures for `CCN(CC)CCCC(C)Nc1nc(C)cc(Nc2ccc3nc(C)cc(N)c3c2)n1` (configuration not stated): 0.891 and 0.898.
For the compound `C=CC(=O)Nc1ccc2ncnc(Nc3cccc(Br)c3)c2c1`, the fractional viability is 0.982 (2uM) and 0.588 (10uM).
For `COc1cc2/c(=N/c3ccc(Br)cc3F)nc[nH]c2cc1OCC1CCN(C)CC1` [Vandetanib (ZD6474)] the same measures were 1.31 and 0.638.
The compound `COc1ccc(C[C@H](NC(=O)[C@H](C)NC(=O)CN2CCOCC2)C(=O)N[C@@H](Cc2ccccc2)C(=O)[C@@]2(C)CO2)cc1` had a fractional viability (2uM) of 0.149 and a fractional viability (10uM) of 0.144.
For `CC[C@@H]([C@H](C)O)n1ncn(-c2ccc(N3CCN(c4ccc(OC[C@@H]5CO[C@@](Cn6cncn6)(c6ccc(F)cc6F)C5)cc4)CC3)cc2)c1=O` [Posaconazole] the same measures were 1.18 and 0.872.
For `Nc1nc(Nc2ccc3c(c2)CCC(N2CCCC2)CC3)nn1-c1cc2c(nn1)-c1ccccc1CCC2` (configuration not stated) the same measures were 0.566 and 0.0864.
For `CC(=O)N1c2ccc(-c3ccc(C(=O)O)cc3)cc2[C@H](Nc2ccc(Cl)cc2)C[C@@H]1C` the same measures were 0.529 and 0.337.
Regarding `O=C1C(=O)N(Cc2ccc(Cl)c(Cl)c2)c2ccccc21` [Apoptosis Activator 2], the fractional viability was determined as 0.461 (2uM) and 0.287 (10uM).
As for `CC(C)n1cnc2c(NCCc3ccc(O)cc3)nc(-c3csc4ccccc34)nc21` [StemRegenin 1 (SR1)], the fractional viability reads like this: (2uM) 1.1; (10uM) 0.769.
The matching figures for `C=CC(=O)Nc1cccc(C)c1Nc1ncc2cc(-c3c(Cl)c(OC)cc(OC)c3Cl)ccc2n1`: 0.676 and 0.37.
For `COC(=O)N1CCN(Cc2cccc(NC(=O)Nc3ccc(C)nc3)c2F)CC1` the same measures were 1.01 and 0.982.
Consider `CC(C)(C)NS(=O)(=O)c1cncc(-c2cc(F)c3nc(N)nn3c2)c1`, for which the fractional viability is, setting by setting: (2uM) 1.04; (10uM) 1.06.
For `CCCC(=O)Nc1cccc(NC(=O)c2ccccc2Br)c1` the same measures were 1 and 1.07.
For `CCCCCCCCc1ccc(CCC(N)(CO)CO)cc1` [Fingolimod (FTY720) HCl] the same measures were 1.08 and 0.0752.
The matching figures for `CC(=O)O/N=C1\C(=O)N(Cc2cc(Cl)ccc2Cl)c2ccc(Cl)cc21`: 1.06 and 0.985.
With `Cc1cc(C(N)=O)ccc1-n1c(CCC(=O)O)ccc1-c1ccc(-n2ccnc2)cc1`, the fractional viability reads like this: (2uM) 0.877; (10uM) 0.84.
Consider `COc1cccc(-n2c(=O)[nH]c3cc(Cl)n(-c4ccc(-c5cccc(OC)c5O)cc4)c3c2=O)c1`, for which the fractional viability came out at 0.827 (2uM) and 0.807 (10uM).
For `CC(C)Nc1cc(-c2c[nH]c(C(=O)N[C@H](CO)c3cccc(Cl)c3)c2)c(Cl)cn1` the same measures were 0.453 and 0.36.
On to `O=C(/C=C/c1ccc2ccccc2n1)c1ccncc1`, for which the fractional viability reads like this: (2uM) 0.472; (10uM) 0.11.
The matching figures for `CCN1CCN(Cc2ccc(C(=O)Nc3ccc(C)c(Oc4ccc5c(c4)CC(=O)N5)c3)cc2C(F)(F)F)CC1`: 0.782 and 0.462.
